“And” between values parts separate entries of the source, which are not always exact repeats. Equal entries are not always repeated.

Holding throughout (format): functional
Assay [1] deals with Solute carrier family 2, facilitated glucose transporter member 1 (Homo sapiens) (UniProt P11166). Kind of assay: ST_JUDE_LEISH: Cytotoxicity at 2uM final concentration against transgenic Leishmania Mexicana promastigotes LmGLUT1 that are glucose transport deficient and complemented with the human glucose transporter GLUT1. Activity is measured by DNA content using SYBR green in vitro.

For assay [2], the target named is Hexose transporter 1 (Plasmodium falciparum) (UniProt O97467). Kind of assay: ST_JUDE_LEISH: Cytotoxicity at 2uM final concentration against transgenic Leishmania Mexicana promastigotes LmPfHT that are glucose transport deficient and complemented with the Plasmodium falciparum hexose transporter. Activity is measured by DNA content using SYBR green in vitro.
The target of assay [3] is Glucose transporter (Leishmania mexicana) (UniProt O61059). The assay can be described thus: ST_JUDE_LEISH: Cytotoxicity at 2uM final concentration against transgenic Leishmania Mexicana promastigotes LmGT2 that are glucose transport deficient and complemented with the L. Mexicana glucose transporter 2. Activity is measured by DNA content using SYBR green in vitro.

Sequence of Solute carrier family 2, facilitated glucose transporter member 1 (Homo sapiens) (P11166 whole entry): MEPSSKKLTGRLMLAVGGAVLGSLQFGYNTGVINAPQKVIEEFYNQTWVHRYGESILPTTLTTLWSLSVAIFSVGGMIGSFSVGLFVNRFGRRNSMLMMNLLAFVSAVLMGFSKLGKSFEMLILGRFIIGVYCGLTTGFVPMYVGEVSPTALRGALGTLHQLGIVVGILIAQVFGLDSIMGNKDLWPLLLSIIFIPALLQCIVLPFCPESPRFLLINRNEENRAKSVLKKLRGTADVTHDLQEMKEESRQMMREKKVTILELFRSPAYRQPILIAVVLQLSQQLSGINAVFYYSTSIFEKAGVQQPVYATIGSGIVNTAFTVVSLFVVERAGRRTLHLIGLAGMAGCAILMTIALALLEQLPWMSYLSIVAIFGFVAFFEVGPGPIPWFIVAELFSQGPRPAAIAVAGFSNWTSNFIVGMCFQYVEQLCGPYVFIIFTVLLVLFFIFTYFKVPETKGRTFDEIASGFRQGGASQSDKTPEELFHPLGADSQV

`CCNc1cc(C(=O)N[C@@H](Cc2ccccc2)[C@H](O)CNCc2ccc3c(c2)OCCO3)cc(N2CCCCS2(=O)=O)c1`: the values for the inhibition in assay [1], in assay [2] and in assay [3] were 0.98%, 1.25% and 1.57%, respectively.

Turning to `Cc1cccc2nc(-c3ccc(-c4cccc(NC(=O)CCc5c[nH]cn5)c4)s3)[nH]c12`, the results for the inhibition in assay [1], in assay [2] and in assay [3] were 3.85%, 2.05% and 1.67%, respectively.

Consider `COc1ccc2nccc([C@@H](O)CN3CCC(NC(=O)c4nc(Cl)c(Cl)c(N)c4Cl)CC3)c2c1`, for which the inhibition – broadly, the drop in the measured response relative to a control, in per cent – in assay [1] is -0.09%; in assay [2] it was -0.22%; in assay [3], 1.55%.

For the compound `Cc1[nH]c(C)c(-c2ccc(OCc3cc(F)cc(F)c3)nc2)c(=O)c1Br`, the values for the inhibition in assay [1], in assay [2] and in assay [3] were 3.26%, 5.62% and 0.58%, respectively.

In the case of `Cc1ccc(Nc2nc(N)c3ccccc3n2)cc1`, the inhibition in assay [1] is 22%; in assay [2], 17.5%; in assay [3], 4.74%.

In the case of `Cc1[nH]c(C)c([N+](=O)[O-])c(=O)c1-c1ccc(Oc2ccccc2)cc1`, the inhibition in assay [1] was -1.81%; in assay [2] it was 0.5%; in assay [3], -1.98%.

`CC(Sc1nnc(-c2cccs2)[nH]1)C(=O)c1c[nH]c2ccccc12` (stereo not drawn): the inhibition was 0.9% in assay [1], 1.35% in assay [2] and 0.63% in assay [3].

Turning to `c1ccc(CNCc2ccc(-c3ccc(-c4nc5ccccc5[nH]4)cc3)cc2)cc1`, the inhibition in assay [1] amounted to 20.4%; in assay [2], 12.9%; in assay [3], 10%.

As for `CN(C)CCOc1cc(NC(=O)Nc2cccc([N+](=O)[O-])c2)ccc1I`, the inhibition in assay [1] turned out to be 13%; in assay [2] it was 14.6%; in assay [3], 15.7%.

Turning to `Fc1cc(Cl)ccc1Nc1ccnc2cc(-c3ccc(CN4CCSCC4)o3)ccc12`, the results for the inhibition in assay [1], in assay [2] and in assay [3] were 1.72%, 3.56% and 8.14%, respectively.

On to `Cc1nc2ccc(-c3ccc(OC(F)(F)F)cc3)cc2c(O)c1C#N`, for which the inhibition was -2.1% in assay [1], 0.11% in assay [2] and -1.44% in assay [3].

As to `CC(C)Oc1ccc(C=CC(=O)Nc2noc3ccccc23)cc1`, the inhibition in assay [1] worked out at 2.56%; in assay [2], 3.16%; in assay [3], 2.36%.

In the case of `N#Cc1ccc(N/C(=N\c2ccc(-c3ccccc3)cc2)NCc2cccnc2)c(O)c1`, the inhibition in assay [1] was 6.14%; in assay [2] it was 1.66%; in assay [3], 5.44%.

Turning to `O=C(NCCCCCN1CCCN(C(=O)Nc2ccc(Cl)c(C(F)(F)F)c2)CC1)C1CC1c1ccc(Cl)c(Cl)c1` (stereo not drawn), the inhibition in assay [1] was 2.42%; in assay [2], 0.79%; in assay [3], 0.24%.

`CN1CCN(Cc2ccc(-c3ccc4c(Nc5ccc(Cl)cc5F)ccnc4c3)o2)CC1`: the inhibition in assay [1] was 11.9%; in assay [2] it was 11.8%; in assay [3] it was 11.1%.

As for `O=C(NC1CCN(Cc2ccccc2)C1)c1ccc(Nc2ccc(Br)cc2)nc1` (stereo not drawn), the inhibition in assay [1] was 1.79%; in assay [2], 0.12%; in assay [3], -1.43%.

For the compound `CC(C)=CCN1CCC(C(=O)Nc2ccc(-c3nc4ccccc4[nH]3)cc2)CC1`, the inhibition turned out to be 5.64% in assay [1], 5.1% in assay [2] and 6.97% in assay [3].

For the compound `CN1CCc2ccc(NC(=O)Nc3ccc(-c4ccccc4)cc3)cc2C1`, the inhibition stood at 1.53% in assay [1], 0.83% in assay [2] and 0.87% in assay [3].

For the compound `CCN(CC)/C(=N/C(=N)Nc1ccc(C)cc1)NCCCCCCN/C(=N\C(=N)Nc1ccc(C)cc1)N(CC)CC`, the inhibition in assay [1] was found to be 7.79%; in assay [2] it was 5.77%; in assay [3], 5.53%.

In the case of `CO[C@H](C)[C@H](NC(=O)[C@H](CC(C)C)[C@H](CCC(F)(F)F)N(O)C=O)C(=O)Nc1nccs1`, the inhibition in assay [1] came out at 4.95%; in assay [2], 4.95%; in assay [3], 3.68%.

As for `CS(=O)(=O)CCNCc1nc(-c2ccc3c(=O)[nH]cnc3c2)cs1`, the inhibition stood at 18.2% in assay [1], 48% in assay [2] and 31.5% in assay [3].

Turning to `C=C[C@H]1CN2CC[C@H]1C[C@H]2[C@H](O)c1ccnc2ccc(OC)cc12`, the inhibition is 7.23% and -4.42% and 0.77% in assay [1]; 6.11% and -3.17% and 2.26% in assay [2]; -0.01% and 5.72% and -2.15% in assay [3].

With `Cn1nc(C(F)(F)F)cc1-c1ccc(C(=O)Nc2ccc3c(c2)CNCC3(C)C)s1`, the inhibition in assay [1] was determined as 4.85%; in assay [2], 0.03%; in assay [3], 2.34%.

On to `O=C(NCc1ccc(Cl)c(Cl)c1)c1ccc(-c2nc3cc(F)c(F)cc3[nH]2)cc1`, for which the inhibition in assay [1] was 0.21%; in assay [2] it was 0.14%; in assay [3], -0.73%.

For the compound `COc1ccc(-c2nc3cccnc3n2CC(=O)Nc2cc(Cl)c(Cl)cc2Cl)c(OC)c1`, the inhibition in assay [1] is -3.62%; in assay [2] it was -1.91%; in assay [3] it was -2.74%.

With `Nc1nc(N)c2c(ccc3c2ccn3CCCCO)n1`, the results for the inhibition in assay [1], in assay [2] and in assay [3] were 5.49%, 7.01% and 6.28%, respectively.

Take `c1ccc(-c2nc3ccccc3[nH]2)c(Nc2ccnc3cc(-c4nccs4)ccc23)c1`: the inhibition in assay [1] worked out at 4.76%; in assay [2], 0.91%; in assay [3], 0.58%.

As for `Oc1ccccc1CCNC1CCc2ccccc2C1` (stereo not drawn), the inhibition is 4.4% in assay [1], 5.27% in assay [2] and 6.05% in assay [3].

On to `Cc1ccc2[nH]c3c(NCCCN(C)C)ncnc3c2c1`, for which the figures for the inhibition in assay [1], in assay [2] and in assay [3] were -1.63%, -0.22% and -0.28%, respectively.

For `Cc1cc(=NN=CC=Cc2ccccc2)c2ccccc2[nH]1`, the inhibition amounted to 1.28% in assay [1], 2.74% in assay [2] and 0.81% in assay [3].

Take `COc1cc(C2CCN(CCCCNC(=O)c3ccc(NC(=O)c4cc(C(F)(F)F)cc(C(F)(F)F)c4)cc3)CC2)ccc1OC(C)C`: the results for the inhibition in assay [1], in assay [2] and in assay [3] were 1.12%, 0.93% and 1.71%, respectively.

For `CCCCCCCN(Cc1ccc(OC(C)(C)C(=O)OCC)cc1)C(=O)Nc1ccccc1OC(F)(F)F`, the inhibition is 0% in assay [1], -1.12% in assay [2] and 1.43% in assay [3].

Consider `N=c1n(CCN2CCCCC2)c2ccccc2n1CC(O)c1ccc(Cl)c(Cl)c1` (stereo not drawn), for which the inhibition in assay [1] is 1.22%; in assay [2] it was -0.46%; in assay [3], 1.58%.

Take `O=C(NC1CCCCN(Cc2ccc3c(c2)OCCO3)C1)c1cc(-c2ccccc2F)cs1` (stereo not drawn): the inhibition was determined as 12.7% in assay [1], 16.4% in assay [2] and 12.8% in assay [3].

Regarding `O=C1OC(c2ccccc2)(c2ccccc2)CN1C1CCN(Cc2ccc(O)c(Cl)c2)C1` (stereo not drawn), the results for the inhibition in assay [1], in assay [2] and in assay [3] were 1.71%, 1.04% and -0.68%, respectively.

As for `CC(C)CCn1c(Sc2ccc(C#N)c([N+](=O)[O-])c2)nnc1-c1cccc(Cl)c1`, the results for the inhibition in assay [1], in assay [2] and in assay [3] were 9.63%, 9.97% and 8.26%, respectively.

The record behind these values is ChEMBL document CHEMBL3433997, “St. Jude Leishmania screening dataset” (2016).
